About 330 (14%) of roughly 2,300 compounds showed activity.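 The calls were made as follows: active = median modified Z-score above 1.96; inactive = 1.96 or below.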 These entries were drawn from the full list.
The compounds below were run on HepG2 Srxn1-GFP reporter cells (+30 nM CDDO-Me) (assay: Srxn1-GFP intensity median modified Z-score relative to plate median; higher = stronger NRF2 / oxidative stress reporter activation, active = hit call of the paper). Conditions: 10 µM; exposure time: 24h.
Summary of the method: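 Per-cell cytoplasmic GFP was measured on confocal images of formaldehyde-fixed, Hoechst-stained HepG2 Srxn1-GFP BAC reporter cells, excluding images with fewer than 100 cells. Before this, the cells (20,000 per well, 96-well plates) were co-exposed for 24 h to compound at 10 μM and an NRF2 activator at 30 nM with ≤0.1% DMSO, in three replicate plates. Each value is the median over replicates of the per-plate modified Z-score of GFP intensity. That score was scaled with 1.4826 × median absolute deviation.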

Compound | Srxn1-GFP intensity median modified Z-score
C[C@H]1[C@H]2CCC3C4CC=C5C[C@@H](N(C)C)CC[C@]5(C)C4CC[C@@]32CN1C (stereo partly drawn) [euspeclibcmpd1801] | -0.317 (inactive)
C[C@]12CCC(=O)CC1=C1C[C@@H]1C1C2CC[C@@]2(C)C1[C@@H]1C[C@@H]1[C@@]21CCC(=O)O1 (stereo partly specified) [euspeclibcmpd608] | -0.491 (inactive)
C[C@]12C=CC(=O)CC1=CCC1C2[C@@H](O)C[C@@]2(C)C1CC[C@]2(O)C(=O)COP(=O)(O)O (stereo partly specified) [euspeclibcmpd2287] | 0.582 (inactive)
COc1ccc(-c2cc(=O)c3c(O)cc(OC)c(OC)c3o2)c(OC)c1 [euspeclibcmpd1657] | 0.259 (inactive)
Cc1nc(COP(=O)(O)O)cc2c1[O][Mn][O]c1c(cc(COP(=O)(O)O)nc1C)CN(CC(=O)O)CCN(CC(=O)O)C2 [euspeclibcmpd2441] | 1.06 (inactive)
O=C(O)c1ccc2c(c1)OCO2 [euspeclibcmpd1566] | -0.239 (inactive)
C=Cc1c(C=c2[nH]c(=Cc3[nH]c(C=c4[nH]c(O)c(C=C)c4=C)c(C)c3CCC(=O)O)c(CCC(=O)O)c2C)[nH]c(O)c1C [euspeclibcmpd1536] | 0.744 (inactive)
CN1CCC(=C2c3ccccc3Sc3ccccc32)CC1 [euspeclibcmpd1250] | 0.25 (inactive)
CC(CCC(=O)O)C1CC[C@H]2C3[C@H](O)C[C@@H]4C[C@H](O)CCC4(C)[C@H]3C[C@H](O)C12C (stereo partly specified) [euspeclibcmpd1325] | -0.323 (inactive)
OCc1cc(O)c2c(O)c3c(O)cccc3c([C@@H]3O[C@H](CO)[C@@H](O)[C@H](O)[C@H]3O)c2c1 [euspeclibcmpd1140] | -0.523 (inactive)
N=c1[nH]c(=O)[nH]cc1F [euspeclibcmpd698] | 1.2 (inactive)
COc1ccc(Cc2c[nH]c(=N)[nH]c2=N)cc1OC [euspeclibcmpd456] | -0.0911 (inactive)
C=CCCCCCCCCCCCC(O)CC(O)CO (stereo unspecified) [euspeclibcmpd1371] | 1.62 (inactive)
Cc1cn[nH]c1 [euspeclibcmpd2196] | 1.06 (inactive)
O=C(CC(=O)c1ccccc1)c1ccccc1 [euspeclibcmpd1779] | 2.2 (active)
COC1CC(OC2C(C)C(=O)OC(C)C(C)C(O)C(C)C(=O)C3(CO3)CC(C)C(OC3OC(C)CC(N(C)C)C3O)C2C)OC(C)C1O (stereo unspecified) [euspeclibcmpd1849] | -0.547 (inactive)
CCc1ccc(CCOc2ccc(Cc3sc(=O)[nH]c3O)cc2)nc1 [euspeclibcmpd684] | -0.309 (inactive)
NCCC[C@H](N)CC(=O)NC1CNC(=O)C([C@H]2C[C@H](O)NC(N)=N2)NC(=O)C(C=NC(N)=O)NC(=O)[C@H](CO)NC(=O)[C@H](CO)NC1=O (stereo partly specified) [euspeclibcmpd994] | -0.33 (inactive)
C[N+](C)(C)C[C@H](O)CC(=O)O [euspeclibcmpd2087] | -0.18 (inactive)
N=c1[nH]ccs1 [euspeclibcmpd1106] | 0.0281 (inactive)
CC(C)=CCCC1(C)C=Cc2c(O)c3c(c(CC=C(C)C)c2O1)OC12C(=CC4CC1C(C)(C)OC2(C=CC(C)C(=O)O)C4=O)C3=O (stereo not drawn) [euspeclibcmpd1425] | 127 (active)

Compound | Srxn1-GFP intensity median modified Z-score
NC[C@H]1O[C@H](O[C@H]2[C@H](O)[C@@H](O[C@H]3O[C@H](CO)[C@@H](O)[C@H](N)[C@H]3O)[C@H](N)C[C@@H]2N)[C@H](N)[C@@H](O)[C@@H]1O [euspeclibcmpd351] | 0.19 (inactive)
Cc1cn[nH]c1 [euspeclibcmpd2215] | -0.461 (inactive)
C=CCCCCCCCCCCCC(O)CC(O)CO (stereo unspecified) [euspeclibcmpd2211] | 2.24 (active)
C[C@]12CCC(OC(=O)c3ccccc3)CC1CCc1ccccc12 (stereo partly specified) [euspeclibcmpd2434] | 0.0569 (inactive)
COc1ccc2cc1Oc1ccc(cc1)C[C@H]1c3c(cc4c(c3Oc3cc5c(cc3OC)CCN(C)[C@@H]5C2)OCO4)CCN1C [euspeclibcmpd1270] | 4.85 (active)
COc1ccc(-c2oc3c(CC=C(C)C)c(O[C@@H]4O[C@H](CO)[C@@H](O)[C@H](O)[C@H]4O)cc(O)c3c(=O)c2O[C@@H]2O[C@@H](C)[C@H](O)[C@@H](O)[C@H]2O)cc1 [euspeclibcmpd2338] | 0.366 (inactive)
CN1C(C(=O)N=c2cccc[nH]2)C(=O)c2sc(Cl)cc2S1(=O)=O (stereo unspecified) [euspeclibcmpd458] | -0.432 (inactive)
O=C(CCc1ccc(O)cc1)c1c(O)cc(O)cc1O[C@@H]1O[C@H](CO)[C@@H](O)[C@H](O)[C@H]1O [euspeclibcmpd1493] | -0.343 (inactive)
CN(C/C=C/c1ccccc1)Cc1cccc2ccccc12 [euspeclibcmpd791] | 0.553 (inactive)
CC(=O)Nc1c(I)c(NC(C)=O)c(I)c(C(=O)O)c1I [euspeclibcmpd867] | -0.167 (inactive)
COC(=O)CC1C(C)(C)C(O)C2CC3=C4CC(O)OC(c5ccoc5)C4(C)CCC3C1(C)C2=O (stereo unspecified) [euspeclibcmpd1860] | 0.479 (inactive)
COC(=O)C1=C(C)N=C(C)C(C(=O)OC)C1c1ccccc1[N+](=O)[O-] (stereo unspecified) [euspeclibcmpd208] | -0.363 (inactive)
Cc1[nH]c(=O)c(C#N)cc1-c1ccncc1 [euspeclibcmpd1241] | 2.87 (active)
O=C(O)C1CSCN1 (stereo unspecified) [euspeclibcmpd1135] | -0.116 (inactive)
CC12CCC(=O)N1C(C(=O)NCCCNS(C)(=O)=O)CS2 (stereo unspecified) | 2.02 (active)
O=C1C[C@@H](c2ccc(O)cc2)Oc2cc(O)cc(O)c21 [euspeclibcmpd1328] | 0.815 (inactive)
Cc1cc2nc3ccc(N(C)C)cc3[s+]c2cc1N [euspeclibcmpd1030] | 9 (active)
O=c1c(-c2ccc(O)cc2)coc2cc(O)ccc12 [euspeclibcmpd2265] | 0.00154 (inactive)
Cn1nnnc1SC=C1CSC2C(NC(=O)C(O)c3ccccc3)C(=O)N2C1C(=O)O (stereo unspecified) [euspeclibcmpd2229] | -0.103 (inactive)
CO[C@H]1/C=C/O[C@@]2(C)Oc3c(C)c(O)c4c(O)c(c5c(nc6cc(C)ccn65)c4c3C2=O)NC(=O)/C(C)=C\C=C\C(C)[C@H](O)[C@@H](C)C(O)[C@@H](C)[C@H](OC(C)=O)[C@@H]1C (stereo partly specified) [euspeclibcmpd745] | -0.528 (inactive)

— the supplement of paper PMC10498489
